Bioassay records as filed in PubChem BioAssay.
Sampled rows, rich in hits. Any-hit rate of the full collection: about 31%.
CYP2C9 inh: human CYP2C9 inhibition. inhibition, % at 5 µM. P11712. CYP2C9 Supersomes, luciferin-H conversion, luminescence. 96,000 tested, 20% active;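 active = blocking of liver enzyme CYP2C9 beyond about 50% at 5 µM, limit read from the data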
Target sequence (P11712 whole entry, looked up): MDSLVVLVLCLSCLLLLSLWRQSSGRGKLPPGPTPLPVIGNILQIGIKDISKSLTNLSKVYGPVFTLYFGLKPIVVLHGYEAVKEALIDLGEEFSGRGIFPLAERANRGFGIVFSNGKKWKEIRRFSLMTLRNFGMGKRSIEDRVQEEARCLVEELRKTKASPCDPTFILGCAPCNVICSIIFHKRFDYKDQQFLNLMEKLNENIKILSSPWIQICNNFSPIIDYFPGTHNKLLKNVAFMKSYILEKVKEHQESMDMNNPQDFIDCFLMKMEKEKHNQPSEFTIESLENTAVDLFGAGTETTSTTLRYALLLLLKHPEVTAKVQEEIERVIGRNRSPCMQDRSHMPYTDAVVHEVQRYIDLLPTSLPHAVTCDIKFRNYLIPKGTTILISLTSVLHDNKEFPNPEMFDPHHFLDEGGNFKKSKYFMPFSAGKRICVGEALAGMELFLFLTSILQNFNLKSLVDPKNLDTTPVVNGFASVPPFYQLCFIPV
CYP2C19 inh: human CYP2C19 inhibition | P33261 | CYP2C19 Supersomes, luciferin-H EGE luminescence, 30 min | inhibition, % at 5 µM | 96,000 tested, 21% active | AID 778;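 active = CYP2C19 inhibition above a set limit at 5 µM in the primary screen, cut at about 50% in these data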;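 note: plate controls were negative control wells for no effect and 2.5 mM tranylcypromine positive control for full effect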
CYP2C9 act: activators of human CYP2C9; recombinant CYP2C9, luciferin-H conversion, luminescence; stronger effect = higher value; factor 1 = untreated enzyme, 0 = blocked; activation factor at 5 µM; 96,000 tested, 1.4% active; AID 1024;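 active = activation factor of 2 or more for CYP2C9 at a 5 µM dose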;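 note: 0 = sulfaphenazole-blocked wells and 1 = vehicle-only wells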
CYP2C19 act: cytochrome P450 2C19 (human) activation; activation factor at 5 µM; recombinant CYP2C19, luciferin-H EGE luminescence; stronger effect = higher value; 0 = fully inhibited enzyme, 1 = untreated enzyme; 96,000 tested, under 10 active;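 active = activation factor of at least 2 at 5 µM in the primary screen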;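 note: 0 = wells with 2.5 mM tranylcypromine and 1 = vehicle-only wells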
Starred values were filed as active, the others as inactive.

SMILES	CYP2C9 inh	CYP2C19 inh	CYP2C9 act	CYP2C19 act
N=c1c(C(=O)NCc2ccc(F)cc2)cc2c(=O)n3ccccc3nc2n1Cc1cccnc1	20	7	0.8	0.9
Cc1cc(Cl)c2c(c1)[C@]1(C(=O)N2)[C@@H]2C(=O)N(Cc3ccccc3)C(=O)[C@@H]2[C@@H]2CCCN21	12	18	0.9	0.8
CCn1nc(NC(=O)c2ccncc2)c2cc3ccc(C)cc3nc21	60*	63*	0.4	0.4
CCCC(=O)n1nc(-c2cccnc2)nc1N	-14	0	1.1	1
O=C(COc1ccccc1)N1CCN(C(=O)c2cccs2)CC1	16	29	0.8	0.7
CC(=O)Nc1cccc(OCC(=O)Nc2ccccc2)c1	-26	34	1.3	0.7
Cc1ccc2nc(NC(=O)Cn3cc4c(n3)CCCCC4)sc2c1	66*	29	0.3	0.7
Cc1ccc(NC(=O)NC2=N/C(=C(/C#N)C(=O)N3CCCC3)c3ccccc32)cc1	98*	89*	0	0.1
O=C(OCN1C(=O)c2ccccc2C1=O)c1ccccc1	-61	68*	1.6	0.3
COc1ccc(-c2cc(-c3ccccc3)c(C#N)c(S(C)=O)n2)cc1 (stereo not given)	68*	47	0.3	0.5
CCOc1ccccc1C(=O)N1CCC(n2nnc3cc(C)ccc32)CC1	20	21	0.8	0.8
CN(C)S(=O)(=O)c1ccc(C(=O)Nc2cccc(C(=O)O)c2)cc1	4	4	1	1
CCOC(=O)c1sc(=S)n(-c2ccccc2Cl)c1SC	17	20	0.8	0.8
CC1(C)Cc2c(C#N)c(OCC(=O)c3ccc(Cl)cc3)nc(-c3ccco3)c2CO1	18	59*	0.8	0.4
CCOc1ccc(NC(=O)c2ccccc2OCC(=O)c2ccc(C)cc2)cc1	12	12	0.9	0.9
Cc1ccc(C2C3=C(CC(C)(C)CC3=O)N(CCN3CCOCC3)C3=C2C(=O)CC(C)(C)C3)cc1	-6	-10	1.1	1.1
CCOC(=O)c1nn(-c2cc(C(=O)OC)cc(C(=O)OC)c2)cc1O	-24	34	1.2	0.7
Cc1ccc(N2C(=O)CSC2c2ccccn2)cc1Cl (stereo not given)	-30	28	1.3	0.7
C=CCOc1ccccc1/C=N/O	-4	6	1	0.9
Cc1cc(C)c(C)c(S(=O)(=O)N2C(=S)NC(=O)C2C(C)C)c1C (stereo not given)	30	6	0.7	0.9
COc1ccccc1NC(=O)NC1(C(=O)N2CCC(O)CC2)CCCCC1	2	-6	1	1.1
COC(=O)C1CCN(C(=O)c2cc3ccccc3oc2=O)CC1	-119	56*	2.2*	0.4
CCOC(=O)c1c(C)[nH]c(C)c1C(=O)COC(=O)c1cccc(S(=O)(=O)NC)c1	4	100*	1	0
Cc1cc(Nc2ccc(Br)c(C)c2)n2nc(C)nc2n1	-6	-6	1.1	1.1
CCOC(=O)c1c(C)[nH]c(C(=O)OCC(=O)N2CCN(S(=O)(=O)c3ccccc3)CC2)c1C	-3	0	1	1
SMILES	CYP2C9 inh	CYP2C19 inh	CYP2C9 act	CYP2C19 act
CCn1ncc(Cl)c1C(=O)Nc1ccncc1	93*	96*	0.1	0
CCCc1nc2c(nnn2Cc2ccccc2F)c(=O)[nH]1	-52	89*	1.5	0.1
COc1cc(-n2nc(C)c3c2OC(N)=C(C#N)C3c2ccccc2)c(Cl)c(Br)c1O (stereo not given)	99*	99*	0	0
O=C(Nc1ccccc1N1CCN(C(=O)c2ccc(Cl)cc2)CC1)c1cccnc1	93*	88*	0.1	0.1
COC(=O)C(C)n1cnc2c(nnn2Cc2ccc(Cl)cc2)c1=O (stereo not given)	-26	24	1.3	0.8
O=S(=O)(Nc1ccc2c(c1)OCCO2)c1cccc2cccnc12	-72	40	1.7	0.6
Cc1ccc(S(=O)(=O)N2CCN(C(=O)CSc3nc4ccccc4c(=O)[nH]3)CC2)c(C)c1	26	-2	0.7	1
Cc1cc(NC(=O)c2ccccc2)sc1C	-13	10	1.1	0.9
Cc1c(C(=O)N2CCOCC2)sc(NC(=O)c2ccc3c(c2)OCO3)c1C#N	11	-8	0.9	1.1
O=C1[C@H]2[C@@H](C(=O)N1c1cc(Cl)cc(Cl)c1)[C@]1(C(=O)Nc3ccccc31)N1CCC[C@@H]21	90*	52*	0.1	0.5
COc1ccc(OC)c(N2C(=O)C(Cl)=C(N3CCCCC3)C2=O)c1	78*	66*	0.2	0.3
CCC1Sc2ccccc2N(CC(=O)NCc2ccc3c(c2)OCO3)C1=O (stereo not given)	40	72*	0.6	0.3
CC(NC(=O)c1ccccc1NC(=O)c1ccco1)c1ccccc1 (stereo not given)	70*	36	0.3	0.6
O=C(Cn1c(NCCCO)nc2ccccc21)c1ccc(Br)cc1	58*	74*	0.4	0.3
Cc1cc(C)nc(-n2nc(C)cc2NC(=O)CNCc2ccccc2)n1	61*	33	0.4	0.7
CC(=O)OC(C(=O)NCc1ccco1)c1cccnc1 (stereo not given)	-22	-13	1.2	1.1
COCc1cc(C)nc(N2CCN(c3ccccc3)CC2)c1C#N	-139	69*	2.4*	0.3
Cc1cc(S(=O)(=O)NCC(C)C)ccc1OCC(=O)NCc1ccccn1	24	-8	0.8	1.1
Cc1cc(C)nc(SC2CCOC2=O)n1 (stereo not given)	-23	-7	1.2	1.1
CCOC(=O)C1=C(C)N(C)C(=O)NC1c1cc2c(cc1Br)OCO2 (stereo not given)	38	62*	0.6	0.4
O=C(OCc1ccccc1)C1CCCN1C(=O)c1cccs1 (stereo not given)	2	72*	1	0.3
COC(=O)CN(C(=S)Nc1ccc(F)cc1)C1CC(=O)N(c2ccc(OC)cc2)C1=O (stereo not given)	62*	93*	0.4	0.1
CC(=O)Nc1ccc(C(=O)Nc2ccc(S(=O)(=O)N3CCCC3)cc2)cc1	-20	3	1.2	1
Clc1ccc(COc2ccccc2CNCc2cccnc2)cc1	95*	97*	0	0
Cc1ccc(Oc2ccccc2/C=N/O)cc1	40	82*	0.6	0.2
SMILES	CYP2C9 inh	CYP2C19 inh	CYP2C9 act	CYP2C19 act
COc1cccc(-n2nnnc2SCC(=O)c2cc(OC)ccc2OC)c1	23	11	0.8	0.9
O=C1c2ccccc2C(=O)N1CCc1nc(-c2ccc(Cl)cc2)no1	29	22	0.7	0.8
Cc1ccccc1CNC(=O)c1ccccc1N	-18	20	1.2	0.8
COC(=O)c1sc(Nc2ccccc2)nc1C	29	58*	0.7	0.4
Cc1nnc(SCCn2c(N(C)Cc3ccccc3)nc3c2c(=O)[nH]c(=O)n3C)s1	9	-4	0.9	1
CCCN(CCC)S(=O)(=O)c1ccc(C(=O)Nc2nnc(CSC)o2)cc1	18	1	0.8	1
CCOC(=O)/C(=N/Nc1ccc(Cl)cc1)S(=O)(=O)c1ccccc1	20	12	0.8	0.9
CCS(=O)(=O)c1ccc(NC(=O)c2ccccc2Cl)c(O)c1	53*	4	0.5	1
Cc1ccc(NC(=O)CSc2n[nH]c(-c3ccncc3)n2)cc1	94*	62*	0.1	0.4
